PubChem BioAssay (EPA / NIEHS)
Inconclusive results are not listed. The source holds several records for some structures; these can differ, active in one and inactive in another. Calls of active or inactive are those of the source. How the source made its calls: active means hit-call score of the fitted dose curve at least 0.9, where 1 is the maximum; inconclusive means response in the unintended direction; inactive means score below 0.9.

Assays:
[1] = TOX21_p53_BLA_p2_viability: Viability Assessment in the Tox21 HCT-116 p53 Agonism Beta-lactamase Assay, Phase 2 (AID 2283591);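 further: compound exposure lasted 16 h at 37 °C; actives lower the ATP signal meaning cytotoxicity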
Procedure, shortened: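 HCT-116 p53-bla cells (4000/well) rested 5 h at 37C, then received compounds in DMSO (217-fold dilution) for 16 h at 37C, 5% CO2. After the CCF4 read, CellTiter-Glo was added; ATP luminescence was read after 30 min at room temperature.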

[2] = biological target: Cellular tumor antigen p53 (Homo sapiens) (UniProt P04637); assay: TOX21_p53_BLA_p2_ratio: Tox21 HCT-116 p53 Agonism Beta-lactamase Assay, Ratio, Phase 2 (AID 2283592)
Cellular tumor antigen p53 (Homo sapiens), sequence (P04637 whole entry, looked up): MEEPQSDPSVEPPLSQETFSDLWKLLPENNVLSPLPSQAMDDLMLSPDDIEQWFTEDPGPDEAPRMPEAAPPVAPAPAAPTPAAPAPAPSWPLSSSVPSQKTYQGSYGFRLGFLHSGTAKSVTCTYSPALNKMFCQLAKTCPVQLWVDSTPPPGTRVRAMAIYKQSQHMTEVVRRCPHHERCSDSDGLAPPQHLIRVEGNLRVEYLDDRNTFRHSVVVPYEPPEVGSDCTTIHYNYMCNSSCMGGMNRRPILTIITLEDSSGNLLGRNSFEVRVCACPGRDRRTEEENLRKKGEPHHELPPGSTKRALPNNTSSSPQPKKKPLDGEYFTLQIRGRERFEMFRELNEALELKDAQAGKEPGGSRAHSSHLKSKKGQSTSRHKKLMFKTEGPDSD
Procedure, shortened: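 Human colon HCT116 cells with an inducible p53 beta-lactamase reporter are exposed to test chemicals for 16 h at 37C. Reporter induction is read as the 460/530 nm emission ratio after CCF4-AM loading, normalized to DMSO.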

[3] = biological target: Cellular tumor antigen p53 (Homo sapiens) (UniProt P04637); assay: TOX21_p53_BLA_p5_ratio: Tox21 HCT-116 p53 Agonism Beta-lactamase Assay, Ratio, Phase 5 (AID 2283599)
Procedure, shortened: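 HCT-116 cells carrying a p53-inducible beta-lactamase reporter were seeded at 4000 cells/well and dosed after 5 h with compound in DMSO (217-fold dilution). After 16 h at 37C, CCF4-AM substrate was added for 2 h, and the 460/530 nm emission ratio was scored as gain-of-signal versus DMSO.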

[4] = biological target: Cellular tumor antigen p53 (Homo sapiens) (UniProt P04637); assay: TOX21_p53_BLA_p4_ratio: Tox21 HCT-116 p53 Agonism Beta-lactamase Assay, Ratio, Phase 4 (AID 2283601)
Procedure, shortened: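 HCT116 cells carrying an inducible beta-lactamase reporter were plated at 4000 cells/well, rested 5 h, then exposed to compounds in DMSO (217-fold dilution) for 16 h at 37C. CCF4-AM substrate was loaded 2 h at room temperature; 460/530 nm emission ratio scored gain-of-signal versus DMSO.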

[5] = TOX21_p53_BLA_p3_viability: Viability Assessment in the Tox21 HCT-116 p53 Agonism Beta-lactamase Assay, Phase 3 (AID 2283593);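 further: cells exposed to compound for 16 h before reading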
Procedure, shortened: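 HCT-116 cells (4000/well) rested 5 h at 37C, then got DMSO compounds by pin tool (217-fold dilution) for 16 h at 37C, 5% CO2. After the bla read, CellTiter-Glo was added and luminescence read at 30 min, room temperature.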

[6] = biological target: Cellular tumor antigen p53 (Homo sapiens) (UniProt P04637); assay: TOX21_p53_BLA_p3_ratio: Tox21 HCT-116 p53 Agonism Beta-lactamase Assay, Ratio, Phase 3 (AID 2283596)
Procedure, shortened: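 HCT116 p53-bla cells (4000/well) given compound in DMSO (217-fold dilution) after 5 h, incubated 16 h at 37C. CCF4-AM substrate 2 h at room temperature; 460/530 nm emission ratio, gain fitted against DMSO.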

[7] = TOX21_p53_BLA_p4_viability: Viability Assessment in the Tox21 HCT-116 p53 Agonism Beta-lactamase Assay, Phase 4 (AID 2283597);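 further: hits lower the luminescence signal meaning cytotoxicity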
Procedure, shortened: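 Luminescent ATP readout (CellTiter-Glo, 30 min, room temperature) in the same wells as the p53 bla ratio. HCT116 cells were treated for 16 h at 37C with DMSO-dissolved compounds.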

[8] = TOX21_p53_BLA_p5_viability: Viability Assessment in the Tox21 HCT-116 p53 Agonism Beta-lactamase Assay, Phase 5 (AID 2283600)
Procedure, shortened: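 Seeded cells (4000/well) settle 5 h before compound addition. Plates then incubate 16 h at 37C, receive FRET substrate for 2 h, and finally CellTiter-Glo, with luminescence measured after a 30 min room-temperature incubation.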

Measured: AC50

COc1ccc(N=[N+]([O-])c2ccc(OC)cc2)cc1
inactive: [1] | [2] | [3]

NO
inactive: [1] | [2] | [4]

O=C(O)c1ccc(NC2OC[C@@H](O)[C@H](O)[C@H]2O)cc1 (stereo not given in full)
inactive: [1] | [2] | [4]

CCN(O)CC
not listed: [2]
inactive: all other assays above

CC(C)(C)NC[C@H](O)COc1cccc2c1CCCC2=O
not listed: [2] | [4]
inactive: all other assays above

O=S(=O)(O)c1ccc2c(N=Nc3ccc(S(=O)(=O)O)c4ccccc34)c(O)c(S(=O)(=O)O)cc2c1
not listed: [2]
inactive: all other assays above

CCN(CC)CCOc1ccc(C(O)(Cc2ccc(Cl)cc2)c2ccc(C)cc2)cc1 (stereo not given)
active: [1] 35.9 µM | [5] 23 µM | [7] 30.7 µM | [4] 43 µM
inactive: [6] | [3] | [8]

CCCCCCCCCCCCC(=O)O
inactive: [1] | [5] | [6] | [7] | [3]

Cc1c(C)c2c(c(C)c1OC(=O)CCC(=O)OCCO)CCC(C)(CCCC(C)CCCC(C)CCCC(C)C)O2 (stereo not given)
active: [5] 19.2 µM | [6] 37.3 µM | [7] 34.6 µM | [3] 16.2 µM | [8] 13.3 µM | [4] 37.8 µM
inactive: [1]

CCc1ncnc2cc(OC)c(OC)cc12
not listed: [2]
inactive: all other assays above

CNC(=O)C[C@@H](N)C(=O)N[C@@H](C(=O)N[C@@H]1C(=O)N2[C@@H]1SC(C)(C)[C@@H]2C(=O)O)c1ccc(O)cc1
inactive: [1] | [2] | [8] | [4]

CCCCCCCN
inactive: [1] | [2] | [4]

CC1COc2ccccc2N1 (stereo not given)
inactive: [1] | [5] | [6] | [7]

OCC(S)CS (stereo not given)
active: [5] 29.5 µM | [6] 35.7 µM
not listed: [2]
inactive: all other assays above

O=C(/C=C/c1cccc(F)c1)NC1CC1
not listed: [2]
inactive: all other assays above

CC(C)C(=O)OC(=O)C(C)C
inactive: [1] | [5] | [6] | [7] | [3]

CCCCOC(=O)CO
inactive: [1] | [2] | [4]

Cn1cc(S(C)=O)c(=O)c2ccc(F)cc21 (stereo not given)
inactive: [1] | [2] | [4]

CN1CCN(CC(=O)N2c3ccccc3C(=O)Nc3cccnc32)CC1
inactive: [1] | [5] | [6] | [7]

NC(=O)CCCCC(N)=O
not listed: [2] | [4]
inactive: all other assays above

C=CC1=C(C(=O)O)N2C(=O)[C@@H](NC(=O)/C(=N\O)c3csc(N)n3)[C@H]2SC1 (stereo in doubt)
not listed: [2]
inactive: all other assays above

CN(C)CCc1c[nH]c2ccc(Cn3cncn3)cc12
inactive: [1] | [2] | [4]

Cc1ccc(NC(=O)N(C)C)cc1NC(=O)N(C)C
not listed: [2] | [4]
inactive: all other assays above

OC[C@@H](O)[C@@H](O)CO
not listed: [2]
inactive: all other assays above

CC(C)N=c1cc2n(-c3ccc(Cl)cc3)c3ccccc3nc-2cc1Nc1ccc(Cl)cc1
not listed: [2] | [4]
inactive: all other assays above

CCCCCCCN(CC)CCCC(O)c1ccc(NS(C)(=O)=O)cc1 (stereo not given)
inactive: [1] | [5] | [6] | [7]

COc1ccc(OC)c(NC(=O)CC(C)=O)c1
not listed: [2]
inactive: all other assays above

OCCN1CCN(CCCN2c3ccccc3C=Cc3ccccc32)CC1
active: [7] 28.1 µM
inactive: [1] | [5] | [6] | [7] | [3] | [8] | [4]

CNc1cc(OC)c(C(=O)N[C@H]2CCN(Cc3ccccc3)[C@H]2C)cc1Cl
not listed: [2] | [4]
inactive: all other assays above
